49 compounds from PubChem BioAssay AID1851 (National Center for Advancing Translational Sciences (NCATS), 2009) can be followed below.

Where “and” joins values, the source holds several entries; their conditions need not be identical. Identical values can stand only once. About 5,800 (36%) of roughly 16,000 compounds were called active. Another 23% or so got no clear call; they are omitted. Calls come from the whole dose curve; as a rule, active = well fitted curve in the direction sought with a large enough effect; inconclusive = small, poorly fitted or top-dose-only effect, or effect the other way; inactive = no such curve, though single readings can be large or run the other way. Some of the results follow. Some compounds were tested as several samples or in several runs, with calls that do not always agree.
% is set by controls: 0 for no effect and ±100 for the full control effect.

The assay deals with Cytochrome P450 2C19 (Homo sapiens) (UniProt P33261). Put plainly: Cytochrome panel assay with activity outcomes. The settings on record: recombinant CYP, pro-luciferin dealkylation, luminescence, p450-cyp2c19; series mostly up to 57.1 µM.
Cytochrome P450 2C19 (Homo sapiens), sequence (P33261 whole entry, looked up): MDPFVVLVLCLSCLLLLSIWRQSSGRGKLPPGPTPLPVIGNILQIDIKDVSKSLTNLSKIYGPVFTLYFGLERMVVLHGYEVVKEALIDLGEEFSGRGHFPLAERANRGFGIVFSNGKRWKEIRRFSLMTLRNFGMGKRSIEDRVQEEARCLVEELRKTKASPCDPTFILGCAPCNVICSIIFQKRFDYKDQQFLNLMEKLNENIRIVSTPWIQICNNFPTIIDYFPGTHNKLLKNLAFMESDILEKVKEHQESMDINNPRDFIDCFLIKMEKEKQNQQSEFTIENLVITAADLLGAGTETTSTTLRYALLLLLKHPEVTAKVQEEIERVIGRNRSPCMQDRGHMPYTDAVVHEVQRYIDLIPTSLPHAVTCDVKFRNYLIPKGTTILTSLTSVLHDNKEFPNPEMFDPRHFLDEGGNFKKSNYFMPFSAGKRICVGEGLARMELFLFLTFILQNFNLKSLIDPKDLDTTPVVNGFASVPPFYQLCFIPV
As a reminder, the AC50 is the concentration giving half of the maximal activity seen. `O=C1CCCCC(=O)c2ccccc2N1`: the AC50 entry is “inactive”. In the case of `CC(Oc1ccc(Cl)cc1Cl)C(=O)/C=C/N(C)C` (centres undefined), the AC50 is 2.82 µM (active). Regarding `COc1ccc(Cn2c(SCc3ccccc3C)nc3cc(OC)c(OC)cc3c2=N)cc1`, the AC50 is 20 µM (active).

As to `CCC(=O)c1ccc2c(c1)N(CCCN(C)C)c1ccccc1S2`, the AC50 result was “inactive”. On to `N[C@@H]1CONC1=O`, for which the AC50 entry is “inactive”. Take `CNc1nc(C)cc(C)c1S(=O)(=O)c1ccc(Cl)cc1`: the AC50 is 0.708 µM (active). Consider `c1ccc([C@@H]2CN3CCSC3=N2)cc1`, for which the AC50 entry is “inactive”. Same read-out and setting: with `CCCN(CCC)CCNC(=O)C1CCCN(S(=O)(=O)c2ccc3c(c2)oc(=O)n3C)C1` (centres undefined) the entry was “inactive”. Still for that read-out and setting: the figure for `Cc1ccc(C)c(-c2cc(C(=O)Nc3sc(C)c(C)c3C(N)=O)c3ccccc3n2)c1` is 2.24 µM (active); for `O=C(c1cnccn1)N1CCC2(CC1)CN(c1ccccc1)C2` it is “inactive”.

On to `CC(C(=O)NC1CCCC1)N(C(=O)c1snc(C(N)=O)c1N)c1ccc2c(c1)OCCO2` (centres undefined), for which the AC50 was 15.8 µM (active). In the case of `Cc1ccc(C(=O)NCCCN2CCOCC2)cc1N1CCCC1=O`, the AC50 entry is “inactive”. With `C[N+]1(C)CCC(=C(c2ccccc2)c2ccccc2)CC1`, the activity, negative = inhibition is 3.56% [at 25.6 µM] (inactive). `O=C(O)/C=C\C(=O)Nc1ccc2c(c1)-c1ccccc1C2`: the activity, negative = inhibition is -24.1% [at 11.4 µM] (inactive). `COc1ccccc1N1CCN(CCCCN2C(=O)c3ccccc3C2=O)CC1`: the AC50 result was “inactive”. With `O=C(NC12CC3CC(CC(C3)C1)C2)N1CCN(c2nc(-c3ccccc3)cs2)CC1`, the AC50 is 2.82 µM (active).

`Cc1cccc(CNc2ccnc(-c3ccccc3Cl)n2)c1`: the AC50 was 1.26 µM (active).

As to `C[C@]12CC3CC(N)(C1)C[C@@](C)(C3)C2`, the AC50 result was “inactive and 10 µM (active)”.

Consider `COc1ccc(C(=O)NNC(=O)Cc2ccc(-c3ccccc3)cc2)cc1OC`, for which the AC50 entry was “inactive”.

With `C[n+]1cc(-c2ccccc2)n2c1CCCCC2`, the AC50 entry was “inactive”.

On to `CC(C)(C)NC(=O)CSC(=Nc1ccc(F)cc1)NC#N`, for which the AC50 is 2.82 µM (active). Still for that read-out and setting: the figure for `c1ccc(-n2cnc3cc(NCc4cccs4)ccc32)cc1` is 2.82 µM (active); for `CCNc1ncc2nc(-c3ccc(OC)cc3)c(=O)n(Cc3cccs3)c2n1` it is “inactive”. The same measure, in the same setting: with `CN1[C@@H]2CC[C@H]1CC(OC(c1ccccc1)c1ccccc1)C2` (some centres undefined) the entry was “inactive”; with `C/C(=N\NC(=O)c1ccc(Br)cc1)c1ccccc1`, 2.82 µM (active); with `Cc1sc(NC(=O)/C=C/c2ccc(C(C)C)cc2)c(C#N)c1C`, “inactive”. With `COc1ccc(OC)c(S(=O)(=O)N2CCC(C(=O)Nc3ccc(C)c(C)c3)CC2)c1`, the AC50 is 14.1 µM (active). Still for that read-out and setting: the figure for `COc1cc(C(=O)OC(C)C(=O)Nc2ccc3c(c2)OCO3)ccc1OCc1c(C)noc1C` (centres undefined) is 14.1 µM (active). `O=c1cc(-c2ccccc2)oc2cc(O)cc(O)c12`: the AC50 was 0.794 µM (active). Take `O=c1c(-c2cccc(F)c2)nc2cncnc2n1Cc1ccccc1Cl`: the AC50 is 0.794 µM (active). In the case of `O=C(c1csnn1)N1CCC2(CCCN(c3ccc(-c4ccccc4)cc3)C2)CC1`, the AC50 entry was “inactive”. Regarding `O=C(c1ccco1)N1CCC[C@@]2(CCN(C(c3ccccc3)c3ccccc3)C2)C1`, the AC50 result is “inactive”. As to `C[C@@]1(C(NC(=O)c2ccc(-c3ccccc3)cc2)c2ccc(Cl)cc2)C[C@H]1C1CCCCC1` (some centres undefined), the AC50 result is “inactive”. Still for that read-out and setting: with `CC(NC(=O)CCSc1nc(-c2ccco2)cc(C(F)(F)F)n1)c1ccccc1` (centres undefined) the figure was 1.41 µM (active); with `COc1ccc([C@@H]2CNC(=O)C2)cc1OC1CCCC1`, “inactive”; with `c1ccc(-c2ccc(N3CC4(CCNCC4)C3)cc2)cc1`, “inactive”. In the case of `COC(=O)C1=C(CSc2nncn2C)NC(=O)NC1c1ccc(F)cc1` (centres undefined), the AC50 entry is “inactive”.

In the case of `COc1ccccc1-c1cncnc1NCc1cccc(C)c1`, the AC50 is 0.398 µM (active).

Regarding `COC(=O)[C@@H]1C[C@H]1[C@@H](NC(=O)c1ccccc1)c1ccccc1`, the AC50 is 1.26 µM (active). Take `COC(=O)N1CCC2(CCN(C(=O)NC(C)C)CC2)CC1`: the AC50 result was “inactive”. The same measure, in the same setting: with `COC(=O)c1nn(-c2ccccc2)c(=O)cc1Oc1ccccc1` the figure was 14.1 µM (active); with `COc1ccc(C(=O)NNC(=S)NC(=O)c2ccco2)cc1`, “inactive”; with `CC=C(/C(=C/C)c1ccc(O)cc1)c1ccc(O)cc1`, 3.16 µM (active).

Regarding `CCOc1c(OC(C)=O)ccc(/C=C2\N=C(SCC)SC2=O)c1[N+](=O)[O-]`, the AC50 is 2.82 µM (active). As to `C[C@@]12CCC(=O)C=C1CC[C@@H]1[C@@H]2[C@H](O)C[C@]2(C)[C@@H]1CC[C@]2(O)C(=O)COC(=O)CCC(=O)O`, the AC50 entry is “inactive”. As for `CC(=O)N1CCC2(CCCN(Cc3nccs3)C2)CC1`, the AC50 was 5.01 µM (active).

Consider `O=C(O)c1ccccc1/C=N\N=C1c2ccccc2-c2ccccc21`, for which the activity, negative = inhibition was 2.09% [at 11.4 µM] (inactive). Turning to `O=C(Nc1ccccc1)c1cc([N+](=O)[O-])ccc1Cl`, the AC50 is 0.794 µM (active). Turning to `C#CCCCO/N=C1/C[C@@H](O)[C@@H](O)[C@@H]2[C@@H]3C(=O)N([C@@H](C)c4ccccc4)C(=O)[C@H]3CC[C@H]12`, the activity, negative = inhibition is -27.2% [at 11.4 µM] (inactive).
